The values below come from PubChem BioAssay (NCI).

Test systems include SK-MEL-2 melanoma; EKVX NSCLC; SN12C renal; UO-31 renal; TK-10 renal; ACHN renal; CAKI-1 renal; A498 renal; CCRF-CEM leukemia; MOLT-4 leukemia.
What all share (assay): NCI-60 one-dose screen, 48 h (100 = growth as untreated, 0 = no growth, -100 = all killed)
What all share (conditions): 10 µM unless noted

This is part of a sample that, as a whole, favours compounds with a hit. Of some 83,000 tested, about 20% had one in any assay.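 Growth was measured after 48 h exposure to one concentration of compound in 96-well plates. Values under 10 count as active.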 A number with no mark means an inactive call. Activity calls are given as the source filed them.

`COc1cc(C(=O)n2nc(N3CCOCC3)c3cc(-n4cccc4)ccc32)cc(OC)c1OC`: the growth with SK-MEL-2 melanoma was 92.1%; in the assay on EKVX NSCLC, 60.6%; in the assay on SN12C renal, 69%; in the assay on UO-31 renal, 32.9%; in the assay on TK-10 renal it was 88.4%; in the assay on ACHN renal, 49.8%. Further, the growth in the assay with CAKI-1 renal is 60.6%; in the assay on A498 renal, 0.812% (active); in the assay on CCRF-CEM leukemia, 36.4%; with MOLT-4 leukemia, 33.1%.

Turning to `CCOC(=O)C1=C(C)C(Cl)=N/C1=C\c1[nH]c(Cl)c(C)c1C(=O)OCC`, the growth was 109% in the assay with SK-MEL-2 melanoma; 99.5% in the assay with EKVX NSCLC; 100% in the assay with SN12C renal; 86.5% in the assay with UO-31 renal; 109% in the assay on TK-10 renal; 107% in the assay with ACHN renal. In addition, the growth is 94.5% in the assay on CAKI-1 renal, 104% in the assay on A498 renal, 51.9% in the assay on CCRF-CEM leukemia and 80.3% in the assay with MOLT-4 leukemia.

Regarding `Cc1cccc(N2CCC(=O)NC2=S)c1`, the growth in the assay on SK-MEL-2 melanoma was 122%; with EKVX NSCLC, 107%; in the assay with SN12C renal, 98.2%; with UO-31 renal it was 88.2%; with TK-10 renal it was 104%; in the assay on ACHN renal it was 107%. Further, the growth in the assay with CAKI-1 renal was 101%; in the assay on A498 renal it was 107%; in the assay on CCRF-CEM leukemia it was 154%; in the assay on MOLT-4 leukemia, 104%.

For the molecule `Nc1ncnc2c1N=C(c1ccc3c(c1)OCO3)CC(c1cccc(Nc3ccnc4cc(C(F)(F)F)ccc34)c1)N2` (stereo not given), the growth was 88% in the assay on SK-MEL-2 melanoma; 89.5% in the assay with EKVX NSCLC; 75.5% with SN12C renal; 76.9% with UO-31 renal; 99% in the assay with TK-10 renal; 98.3% in the assay on ACHN renal. Besides, the growth in the assay with CAKI-1 renal is 78.4%; in the assay on A498 renal it was 74.5%; with CCRF-CEM leukemia it was 64.8%; in the assay with MOLT-4 leukemia, 93.5%.

Take `COc1ccc(CNc2c3ccccc3nc3ccccc23)c(OC)c1`: the growth in the assay on SK-MEL-2 melanoma was 94%; with EKVX NSCLC, 51.1%; with SN12C renal it was 31%; in the assay on UO-31 renal it was 28%; with TK-10 renal, 54.4%; in the assay with ACHN renal, 25.8%. In addition, the growth in the assay on CAKI-1 renal was 36.2%; in the assay on A498 renal, -11.5% (active); in the assay with CCRF-CEM leukemia, 55.4%; with MOLT-4 leukemia, 18.5%.

With `CN1CCN(CCOc2ccc(-c3cnc4c(-c5ccc(F)cc5)cnn4c3)cc2)CC1`, the growth is 81.8% in the assay with SK-MEL-2 melanoma; 76.3% in the assay with EKVX NSCLC; 61.6% in the assay with SN12C renal; 32.3% with UO-31 renal; 75.1% in the assay on TK-10 renal; 46.6% in the assay on ACHN renal. For the same molecule, the growth is 45.5% with CAKI-1 renal, 74.9% in the assay with A498 renal, 17.6% with CCRF-CEM leukemia and 8.99% (active) in the assay with MOLT-4 leukemia.

Regarding `O=C(Cc1ccccc1)Nc1cccc(N=Cc2ccccc2O)c1`, the growth is 116% with SK-MEL-2 melanoma; 104% in the assay with EKVX NSCLC; 96.6% in the assay with SN12C renal; 77.6% in the assay with UO-31 renal; 103% in the assay with TK-10 renal; 110% with ACHN renal. Moreover, the growth is 80.8% in the assay with CAKI-1 renal, 115% with A498 renal, 106% in the assay with CCRF-CEM leukemia and 101% in the assay on MOLT-4 leukemia.

As for `O=S(=O)(NCCCNc1nccc(-c2c(-c3cccc(F)c3)nc3occn23)n1)c1ccc(F)cc1`, the growth in the assay on SK-MEL-2 melanoma is 55.5%; in the assay with EKVX NSCLC, 54.3%; with SN12C renal, 51.2%; in the assay on UO-31 renal it was 31.4%; in the assay with TK-10 renal it was 56.7%; in the assay with ACHN renal, 46%. Also, the growth in the assay with CAKI-1 renal is 37.1%; with A498 renal, 45.7%; in the assay with CCRF-CEM leukemia, 31.9%; in the assay with MOLT-4 leukemia, 8.3% (active).

For `C=C1C(=O)O[C@H]2[C@H]1CC/C(COC(=O)/C=C/C(=O)OC/C1=C/CC[C@@]3(C)O[C@H]3[C@H]3OC(=O)C(=C)[C@@H]3CC1)=C\CC[C@@]1(C)O[C@@H]21`, the growth in the assay on SK-MEL-2 melanoma was 93.4%; in the assay with EKVX NSCLC it was 88.2%; with SN12C renal, 4.73% (active); with UO-31 renal, -41.7% (active); in the assay with TK-10 renal it was 0.985% (active); in the assay with ACHN renal it was -13.5% (active). Besides, the growth was 63.3% in the assay on CAKI-1 renal, 102% with A498 renal, -12.9% (active) with CCRF-CEM leukemia and 7.58% (active) in the assay with MOLT-4 leukemia.

As for `COc1ccc(C(=O)Cn2c(C(=O)c3ccc(Cl)cc3)nc3ccccc32)cc1`, the growth in the assay on SK-MEL-2 melanoma is 73.4%; with EKVX NSCLC it was 90.9%; in the assay on SN12C renal it was 65.1%; with UO-31 renal, 54.7%; in the assay with TK-10 renal it was 99.6%; in the assay on ACHN renal, 65.5%. In addition, the growth was 63.5% with CAKI-1 renal, 77.9% with A498 renal, 39.2% in the assay with CCRF-CEM leukemia and 48.5% with MOLT-4 leukemia.

As to `COc1cc2c(cc1OCCCCN1CCN(C(=S)SCCC(C#N)(c3ccccc3)c3ccccc3)CC1)N=C[C@@H]1CCCN1C2=O`, the growth in the assay with SK-MEL-2 melanoma was -95.1% (active); in the assay with EKVX NSCLC it was -94.8% (active); in the assay on SN12C renal, -57.4% (active); in the assay with UO-31 renal, 10.8%; with TK-10 renal, -79.6% (active); in the assay on ACHN renal it was -68.8% (active). Also, the growth is -64.7% (active) in the assay with CAKI-1 renal, -95% (active) with A498 renal, -20.2% (active) in the assay with CCRF-CEM leukemia and -13.2% (active) in the assay on MOLT-4 leukemia.

In the case of `O=C1c2cccc3cccc(c23)C(=O)N1C/C=C/c1ccc2c3c(cccc13)C(=O)N(CCO)C2=O`, the growth in the assay with SK-MEL-2 melanoma was 90.7%; with EKVX NSCLC it was 91.5%; in the assay with SN12C renal it was 75.7%; with UO-31 renal, 48.1%; with TK-10 renal, 98.7%; with ACHN renal, 34.1%. The growth is 63.1% with CAKI-1 renal, 74.7% with A498 renal, 83.3% with CCRF-CEM leukemia and 80% in the assay with MOLT-4 leukemia.
